DUSP3 inh: DUSP3 (human) phosphatase inhibition; recombinant VHR phosphatase, pNPP absorbance; inhibition, % at 13.3 µM; 0.52% of 290,000 active; in the data active = inhibition above about 50%
BJeLR viability: kills HRASV12-expressing BJeLR cells; BJeLR (HRASV12) viability, CellTiter-Glo ATP luminescence, 48 h; inhibition, % (concentration not given with the values); 0.17% of 300,000 active; in the data active = inhibition above about 50%
PrPC TRFRET: inhibitors of human cell surface prion protein PrPC. inhibition, % at 13.8 µM. AID 720596. TR-FRET read-out. P04156. 0.43% of 370,000 active; in the data active = inhibition above about 24%
3CLpro inhibitor: SARS-CoV 3CLpro protease inhibition; inhibition, % at 6 µM; recombinant SARS-CoV 3CLpro, quenched FRET peptide cleavage; P0C6X7; 0.14% of 290,000 active; in the data active = inhibition above about 12%
PrPC confirm: cell surface PrPC inhibition, TR-FRET confirmation; shares compounds with PrPC TRFRET; cell surface PrPC level; inhibition, % at 13.8 µM; 65% of 1,500 active; AID 743200; in the data active = inhibition above about 25%
LD9 tox: kills or reduces viability of LD9 cells in PrPc counter-screen; shares compounds with PrPC TRFRET; LD9 cells cytotoxicity, luminescence viability; inhibition, % at 13.8 µM; 29% of 1,500 active; in the data active = inhibition above about 9.5%
Large screens that a line does not name were inactive (follow-up assays come after a bar, where shown). Hits are enriched below; roughly 1.1% of the tested compounds scored in any of these assays.

Cc1cccc(NS(=O)(=O)c2ccc(C(=O)N3CC(C)OC(C)C3)cc2)c1C (stereo unspecified)	none (no result: DUSP3 inh, 3CLpro inhibitor)
COc1ccc(CCNC(=O)COC(=O)c2ccccn2)cc1	none (no result: DUSP3 inh, BJeLR viability, 3CLpro inhibitor)
CCCCCCCn1c2c(c(=N)c3ccccc31)CCC2	PrPC TRFRET 30 | PrPC confirm 31 | LD9 tox 15
CCOC(=S)NC(=O)c1sc2ccccc2c1Cl	PrPC TRFRET 45 | PrPC confirm 34 | LD9 tox inactive
COC(=O)[C@]12CCCCC=C1N(Cc1ccco1)C(=O)[C@H](CC(=O)NCCCN1CCCC1=O)C2	none (no result: DUSP3 inh, BJeLR viability, 3CLpro inhibitor)
C=C1[C@@H](C)[C@H]2[C@H](Cc3ccccc3)NC(=O)[C@]23OC(=O)/C=C/[C@H](O)CCC[C@@H](C)C/C=C/[C@H]3[C@@H]1O	PrPC TRFRET 41 | PrPC confirm inactive | LD9 tox 9.7
Cc1cccc(NC(=O)CSc2ncnc3sc(C)c(C)c23)n1	PrPC TRFRET 27 | PrPC confirm 42 | LD9 tox inactive
Cc1cccc(-n2ncc3c(NCc4cccs4)ncnc32)c1	PrPC TRFRET 27 | PrPC confirm inactive | LD9 tox inactive
Cc1nnc(SCC(=O)NC2CCCC(C)C2C)n1N (stereo unspecified)	none (no result: DUSP3 inh, BJeLR viability, 3CLpro inhibitor)
Cc1ccc(C)c(NC(=O)CN(C)C(=O)c2cc3ccccc3oc2=O)c1	none (no result: DUSP3 inh, BJeLR viability, 3CLpro inhibitor)
Cc1ccc(C(C)C)c(OCc2ccc(C(=O)N/N=C/c3ccc(O)c(O)c3)cc2)c1	PrPC TRFRET 28 | PrPC confirm 41 | LD9 tox 11
CCCn1c2c(c(=N)c3c1CCC3)CCC2	none
Cc1ccccc1CN1C(=O)CN(S(C)(=O)=O)CC1(C)C(=O)Nc1ccc2c(c1)OCCO2 (stereo unspecified)	none (no result: DUSP3 inh, BJeLR viability, 3CLpro inhibitor)
CC1CCCCN1S(=O)(=O)c1ccc(C(=O)Nc2ccccc2-c2nc3ccccc3[nH]2)cc1 (stereo unspecified)	none
Cc1cc(C)c(C)c(S(=O)(=O)NCc2cccnc2)c1C	none
COc1ccc2nc3cc(Cl)ccc3c(Nc3cc(C(C)C)c(O)cc3C)c2c1	none
CCOc1ncccc1C(=O)Nc1cc(S(=O)(=O)N2CCCCC2)ccc1Cl	none (no result: DUSP3 inh, BJeLR viability, 3CLpro inhibitor)
COc1cc(C2Nc3ccccc3C(=O)N2c2ccccc2)c(Br)cc1OCC(=O)O (stereo unspecified)	PrPC TRFRET 26.3 | PrPC confirm inactive | LD9 tox inactive
CC(C)(C)c1ccc(-n2nc(C(N)=O)c(O)cc2=O)cc1	none
Cc1cc(NC(=O)CSc2nc(CCC3CCCC3)nc3ccccc23)no1	PrPC TRFRET 43 | PrPC confirm 56 | LD9 tox inactive
O=C(O)Cn1c(=O)c(-c2ccccc2)nc2ccccc21	none
Cc1ccc(C)c(OCCC(=O)OCC(=O)Nc2ccc(Cl)cn2)c1	none (no result: DUSP3 inh, 3CLpro inhibitor)
Cc1[nH]nc(SCC(=O)NC2CCCC2)c1[N+](=O)[O-]	none
Cc1cc(C)c(-c2csc(NC(=O)/C=C/c3cccs3)n2)c(C)c1	DUSP3 inh 53, PrPC TRFRET 45 | PrPC confirm 41 | LD9 tox inactive
COc1ccc(CN(Cc2nc3ccccc3c(=O)[nH]2)C(=O)NC2CCCCC2)cc1	PrPC TRFRET 25 | PrPC confirm inactive | LD9 tox inactive
N#CNC(=Nc1cccc(F)c1)SCc1ccccc1	PrPC TRFRET 31 | PrPC confirm inactive | LD9 tox inactive
Cc1cccc(CS(=O)(=O)c2ncc(Cl)c(C(=O)NCc3ccccc3)n2)c1	PrPC TRFRET 26 | PrPC confirm inactive | LD9 tox 46
CC(=O)O[C@H]1C(=O)[C@]2(C)[C@H]([C@H](OC(=O)c3ccccc3)[C@]3(O)C[C@H](OC(=O)[C@H](O)[C@@H](NC(=O)c4ccccc4)c4ccccc4)C(C)=C1C3(C)C)[C@]1(OC(C)=O)CO[C@@H]1C[C@@H]2O	PrPC TRFRET 28 (no result: DUSP3 inh, 3CLpro inhibitor) | PrPC confirm 25 | LD9 tox inactive
CCc1cc2ccccc2nc1SCC(=O)Nc1cc(C)on1	PrPC TRFRET 30 | PrPC confirm 69 | LD9 tox inactive
Cc1ccc(NC(=O)c2nc(S(=O)(=O)Cc3ccccc3)ncc2Cl)cc1	PrPC TRFRET 84 | PrPC confirm 56 | LD9 tox 92
Cc1cc(NC(=O)CSc2cc(C)c3ccccc3n2)no1	none (no result: DUSP3 inh, BJeLR viability, 3CLpro inhibitor)
CCCCc1c(Cc2cccc(F)c2)ncn1CCc1ccccc1OC	PrPC TRFRET 27 (no result: DUSP3 inh, BJeLR viability, 3CLpro inhibitor) | PrPC confirm inactive | LD9 tox 17
Cc1cc(NC(=O)CSc2ncnc3ccccc23)no1	PrPC TRFRET 36 | PrPC confirm 94 | LD9 tox inactive
CSc1sc(C(=O)O)c2c1C(=O)CC(C)(C)C2	none (no result: DUSP3 inh, 3CLpro inhibitor)
CCCc1nc(SCC(=O)NC2CCCC2)c2ccccc2n1	PrPC TRFRET 34 | PrPC confirm 43 | LD9 tox inactive
Cc1sc2ncnc(SCC(=O)N3CCCC3=O)c2c1C	PrPC TRFRET 27 | PrPC confirm 40 | LD9 tox inactive
COc1ccccc1-c1nnc(Nc2nc3c(OC)cccc3s2)o1	PrPC TRFRET 42 | PrPC confirm 69 | LD9 tox 40
Cc1cccc(N=C2NC(=O)CS2)c1	none
C#CC1(N2CCCCC2)CCCCC1	none (no result: DUSP3 inh, BJeLR viability, 3CLpro inhibitor)
CCOC(=O)[C@@]12CCCC3=C1N(CCC3)C(=O)[C@H]2CC(=O)NCC12CC3CC(CC(C3)C1)C2	none (no result: DUSP3 inh, BJeLR viability, 3CLpro inhibitor)
CC(CCN1CCC(C(O)(c2ccccc2)c2ccccc2)CC1)Oc1cccc(C(F)(F)F)c1 (stereo unspecified)	none (no result: DUSP3 inh, BJeLR viability, 3CLpro inhibitor)
Cc1cc(N2CCCC2=O)cc(C)c1S(=O)(=O)NCCOc1ccc(C(C)(C)C)cc1	PrPC TRFRET 32.0 | PrPC confirm 29.3 | LD9 tox inactive
O=CN1CCN(C(=O)Cc2ccc(Cl)cc2)CC1	none (no result: DUSP3 inh, BJeLR viability, 3CLpro inhibitor)
Cc1ccccc1OCC(=O)Nc1ccncc1	none
CCOc1ccc(C2/C(=C(\O)c3ccc(OC)c(OC)c3)C(=O)C(=O)N2c2cc(C)on2)cc1OC (stereo unspecified)	none
CC(N)C(=O)NC1C2C(=C(O)CC(O)C2O)C(=O)OC1(C)C(Cl)Cl (stereo unspecified)	PrPC TRFRET 93 (no result: DUSP3 inh, BJeLR viability, 3CLpro inhibitor) | PrPC confirm 100 | LD9 tox 26
CC(C)CC(N)c1csc(Nc2cnccn2)n1 (stereo unspecified)	PrPC TRFRET 31.4 (no result: DUSP3 inh, BJeLR viability, 3CLpro inhibitor) | PrPC confirm 25.5 | LD9 tox inactive
COc1ccc(C(C)=O)cc1CSc1nnc(-c2ccncc2)n1C	none
C[C@@H]1CN([C@H](C)CO)C(=O)CCCn2nncc2CO[C@H]1CN(C)S(=O)(=O)c1ccccc1F	none (no result: DUSP3 inh, BJeLR viability, 3CLpro inhibitor)
CCc1cc(=O)oc2cc(OC(C)=O)cc(OC(C)=O)c12	PrPC TRFRET 47 | PrPC confirm 46 | LD9 tox inactive
Cc1ccccc1OCCC(=O)Nc1ccc2c(C)cc(=O)oc2c1	PrPC TRFRET 38.0 | PrPC confirm 26.6 | LD9 tox inactive
CCOC(=O)N1CCN(C(=O)C[C@H]2C[C@@]3(C(=O)OC)C(=C[C@H](C(C)C)O[C@@H]3C3CC3)N(Cc3ccc(Cl)cc3Cl)C2=O)CC1	none (no result: DUSP3 inh, BJeLR viability, 3CLpro inhibitor)
COc1ccccc1N=NNc1ccccc1OC	none (no result: DUSP3 inh, BJeLR viability, 3CLpro inhibitor)
O=C(CSc1nnc(NC(=O)c2ccccc2F)s1)NCc1ccc(F)cc1	PrPC TRFRET 35 | PrPC confirm inactive | LD9 tox inactive
